From the supplement of paper PMC11732987, “Enantioselective OTUD7B fragment discovery through chemoproteomics screening and high-throughput optimisation” (Communications Chemistry, 2025)

Columns and labels:
Assay in all cases: log2 ratio of Biotin-Ahx-Ub-VS probe labelling (fragment/DMSO); higher = less target engagement (more negative = stronger competition), active = hit call of the paper (q ≤ 0.05, log2 ratio ≤ -1)
Details in all cases: compound concentration: 200 uM; treatment time: 3 h
USP42 = target: T1, USP42 (UniProt Q9H9J4)
T1 sequence (whole entry): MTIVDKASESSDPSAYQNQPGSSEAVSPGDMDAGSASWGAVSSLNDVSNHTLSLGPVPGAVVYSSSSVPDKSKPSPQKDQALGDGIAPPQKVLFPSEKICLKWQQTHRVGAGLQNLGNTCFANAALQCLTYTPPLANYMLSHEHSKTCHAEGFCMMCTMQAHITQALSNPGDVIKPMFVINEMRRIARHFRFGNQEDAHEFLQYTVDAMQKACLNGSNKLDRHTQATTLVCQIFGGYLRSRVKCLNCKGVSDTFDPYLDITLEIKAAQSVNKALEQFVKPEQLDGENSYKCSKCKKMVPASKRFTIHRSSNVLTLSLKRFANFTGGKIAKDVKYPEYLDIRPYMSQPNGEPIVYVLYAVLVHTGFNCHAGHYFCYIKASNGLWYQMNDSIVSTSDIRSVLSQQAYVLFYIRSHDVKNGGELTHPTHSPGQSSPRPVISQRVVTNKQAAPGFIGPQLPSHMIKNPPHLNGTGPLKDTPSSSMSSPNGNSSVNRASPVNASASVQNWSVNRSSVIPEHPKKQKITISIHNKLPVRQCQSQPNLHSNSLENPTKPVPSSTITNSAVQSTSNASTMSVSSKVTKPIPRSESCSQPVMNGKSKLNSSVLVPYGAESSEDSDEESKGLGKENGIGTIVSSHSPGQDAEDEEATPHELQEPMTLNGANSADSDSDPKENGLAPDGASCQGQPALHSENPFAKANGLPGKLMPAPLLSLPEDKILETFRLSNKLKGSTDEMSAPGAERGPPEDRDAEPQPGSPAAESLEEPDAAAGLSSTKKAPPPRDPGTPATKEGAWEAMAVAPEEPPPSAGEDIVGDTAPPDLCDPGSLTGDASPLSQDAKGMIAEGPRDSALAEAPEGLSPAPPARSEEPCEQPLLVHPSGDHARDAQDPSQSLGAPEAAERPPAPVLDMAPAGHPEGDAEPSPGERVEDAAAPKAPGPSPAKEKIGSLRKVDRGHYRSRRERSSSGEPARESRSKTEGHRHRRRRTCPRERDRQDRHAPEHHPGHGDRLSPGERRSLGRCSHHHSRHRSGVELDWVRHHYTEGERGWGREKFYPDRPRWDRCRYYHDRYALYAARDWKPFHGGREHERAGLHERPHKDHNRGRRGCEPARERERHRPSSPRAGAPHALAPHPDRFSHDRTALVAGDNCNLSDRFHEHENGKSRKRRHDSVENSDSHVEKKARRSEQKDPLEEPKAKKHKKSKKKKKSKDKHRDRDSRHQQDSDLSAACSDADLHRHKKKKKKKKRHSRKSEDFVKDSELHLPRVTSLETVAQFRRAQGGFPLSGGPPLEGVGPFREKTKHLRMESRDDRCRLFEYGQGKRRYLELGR
How it was run: (§1)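 The table lists average log2 ratios of fragment over vehicle, from an unpaired t-test on global-median-normalised Spectronaut label-free quantities. Proteins with ≥2 unique peptides were used. Samples were HEK293T lysate (495 µg) treated in triplicate with fragment at 200 µM or vehicle for 3 h, then with Biotin-Ahx-Ub-VS (0.5 µM final) for 1 h, with labelled DUBs NeutrAvidin-enriched and run by diaPASEF LC-MS/MS.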

USP46 = USP46 (UniProt P62068)
How it was run: as §1

USP47 = target: T2, USP47 (UniProt Q96K76)
T2 sequence (whole entry): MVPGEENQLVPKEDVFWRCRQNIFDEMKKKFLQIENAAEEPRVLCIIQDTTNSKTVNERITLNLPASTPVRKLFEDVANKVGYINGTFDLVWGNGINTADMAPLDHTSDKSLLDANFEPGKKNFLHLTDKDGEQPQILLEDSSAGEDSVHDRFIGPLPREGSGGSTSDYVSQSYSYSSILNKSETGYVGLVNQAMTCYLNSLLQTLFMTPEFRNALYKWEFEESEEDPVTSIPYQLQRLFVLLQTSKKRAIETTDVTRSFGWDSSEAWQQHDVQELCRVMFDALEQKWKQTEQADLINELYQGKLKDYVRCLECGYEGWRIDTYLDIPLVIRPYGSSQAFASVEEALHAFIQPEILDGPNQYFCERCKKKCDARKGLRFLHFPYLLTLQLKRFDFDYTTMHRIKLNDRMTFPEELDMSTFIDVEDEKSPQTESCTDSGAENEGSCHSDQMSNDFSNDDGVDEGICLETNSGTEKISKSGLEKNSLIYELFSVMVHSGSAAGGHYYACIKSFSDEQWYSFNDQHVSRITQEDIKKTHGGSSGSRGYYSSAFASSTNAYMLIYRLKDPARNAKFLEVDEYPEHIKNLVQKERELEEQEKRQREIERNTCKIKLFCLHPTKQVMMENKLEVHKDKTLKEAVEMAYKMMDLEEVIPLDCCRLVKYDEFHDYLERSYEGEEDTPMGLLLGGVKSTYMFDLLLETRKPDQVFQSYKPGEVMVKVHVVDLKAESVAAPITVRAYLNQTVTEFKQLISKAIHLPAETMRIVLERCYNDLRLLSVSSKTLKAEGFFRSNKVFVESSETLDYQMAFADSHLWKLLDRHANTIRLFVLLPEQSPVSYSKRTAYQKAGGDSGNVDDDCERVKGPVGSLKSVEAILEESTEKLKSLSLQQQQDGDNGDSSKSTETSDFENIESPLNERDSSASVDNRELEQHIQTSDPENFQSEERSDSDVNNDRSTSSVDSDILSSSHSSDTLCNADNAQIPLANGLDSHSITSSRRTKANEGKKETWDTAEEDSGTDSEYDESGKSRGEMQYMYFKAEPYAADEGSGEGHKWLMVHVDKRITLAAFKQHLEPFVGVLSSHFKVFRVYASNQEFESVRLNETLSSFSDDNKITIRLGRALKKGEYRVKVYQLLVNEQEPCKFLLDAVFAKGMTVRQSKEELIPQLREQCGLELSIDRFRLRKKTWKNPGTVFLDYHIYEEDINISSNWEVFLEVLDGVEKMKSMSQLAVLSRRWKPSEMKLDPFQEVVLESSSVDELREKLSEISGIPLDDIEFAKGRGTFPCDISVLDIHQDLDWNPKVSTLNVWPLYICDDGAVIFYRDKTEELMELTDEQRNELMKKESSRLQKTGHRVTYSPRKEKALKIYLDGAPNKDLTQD
How it was run: as §1

USP48 = target: T3, USP48 (UniProt Q86UV5)
T3 sequence (whole entry): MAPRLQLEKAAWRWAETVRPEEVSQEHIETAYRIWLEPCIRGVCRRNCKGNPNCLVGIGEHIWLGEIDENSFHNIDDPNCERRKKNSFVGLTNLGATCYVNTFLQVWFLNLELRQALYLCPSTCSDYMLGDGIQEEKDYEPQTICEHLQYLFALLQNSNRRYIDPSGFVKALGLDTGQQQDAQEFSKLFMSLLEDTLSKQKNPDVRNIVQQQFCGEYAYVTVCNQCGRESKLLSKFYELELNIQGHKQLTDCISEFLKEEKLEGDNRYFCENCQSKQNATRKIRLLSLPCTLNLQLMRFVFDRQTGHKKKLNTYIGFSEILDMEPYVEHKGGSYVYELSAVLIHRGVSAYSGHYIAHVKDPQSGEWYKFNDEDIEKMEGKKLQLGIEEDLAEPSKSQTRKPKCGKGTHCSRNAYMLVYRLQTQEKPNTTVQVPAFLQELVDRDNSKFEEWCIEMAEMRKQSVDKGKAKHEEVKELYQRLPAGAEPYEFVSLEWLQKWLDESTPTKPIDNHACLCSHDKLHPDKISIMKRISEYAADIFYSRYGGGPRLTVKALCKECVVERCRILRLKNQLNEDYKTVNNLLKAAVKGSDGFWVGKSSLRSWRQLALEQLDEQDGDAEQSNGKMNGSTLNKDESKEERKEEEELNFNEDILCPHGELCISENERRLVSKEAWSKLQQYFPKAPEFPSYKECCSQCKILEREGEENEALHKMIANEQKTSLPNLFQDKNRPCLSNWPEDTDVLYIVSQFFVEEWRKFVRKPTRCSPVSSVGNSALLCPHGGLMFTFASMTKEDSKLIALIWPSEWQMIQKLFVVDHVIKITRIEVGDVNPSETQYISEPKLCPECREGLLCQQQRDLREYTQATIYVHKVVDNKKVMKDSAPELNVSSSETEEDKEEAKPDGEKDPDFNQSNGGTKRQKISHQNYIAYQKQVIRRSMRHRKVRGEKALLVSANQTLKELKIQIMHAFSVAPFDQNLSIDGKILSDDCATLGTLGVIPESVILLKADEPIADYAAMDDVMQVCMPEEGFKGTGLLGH
How it was run: as §1

USP5 = target: T4, USP5 (UniProt P45974)
T4 sequence (whole entry): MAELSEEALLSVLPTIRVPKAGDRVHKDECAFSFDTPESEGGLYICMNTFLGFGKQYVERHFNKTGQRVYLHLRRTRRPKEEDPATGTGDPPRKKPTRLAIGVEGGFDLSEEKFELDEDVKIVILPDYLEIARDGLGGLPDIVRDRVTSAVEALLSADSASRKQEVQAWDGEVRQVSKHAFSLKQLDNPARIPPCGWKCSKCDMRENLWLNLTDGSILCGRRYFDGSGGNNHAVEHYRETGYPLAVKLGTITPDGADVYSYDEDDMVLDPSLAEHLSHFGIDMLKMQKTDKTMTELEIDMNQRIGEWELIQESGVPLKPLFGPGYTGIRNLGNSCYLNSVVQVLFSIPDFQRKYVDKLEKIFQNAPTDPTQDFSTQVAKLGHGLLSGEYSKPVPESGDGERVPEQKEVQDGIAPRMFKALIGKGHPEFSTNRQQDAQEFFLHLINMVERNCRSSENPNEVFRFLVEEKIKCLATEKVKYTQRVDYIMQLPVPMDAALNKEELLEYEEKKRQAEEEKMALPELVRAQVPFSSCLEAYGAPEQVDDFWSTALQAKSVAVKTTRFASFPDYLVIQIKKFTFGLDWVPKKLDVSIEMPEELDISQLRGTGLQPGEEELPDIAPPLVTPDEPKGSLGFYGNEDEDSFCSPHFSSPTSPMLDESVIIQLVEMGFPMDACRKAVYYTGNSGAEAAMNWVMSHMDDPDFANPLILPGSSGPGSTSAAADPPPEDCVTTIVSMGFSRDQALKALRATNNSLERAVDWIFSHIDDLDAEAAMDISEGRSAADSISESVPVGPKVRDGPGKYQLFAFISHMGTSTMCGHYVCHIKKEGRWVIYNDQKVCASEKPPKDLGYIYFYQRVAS
How it was run: as §1

USP54 = USP54 (UniProt Q70EL1)
How it was run: as §1

USP7 = USP7 (UniProt Q93009)
How it was run: as §1

USP8 = target: T5, USP8 (UniProt P40818)
T5 sequence (whole entry): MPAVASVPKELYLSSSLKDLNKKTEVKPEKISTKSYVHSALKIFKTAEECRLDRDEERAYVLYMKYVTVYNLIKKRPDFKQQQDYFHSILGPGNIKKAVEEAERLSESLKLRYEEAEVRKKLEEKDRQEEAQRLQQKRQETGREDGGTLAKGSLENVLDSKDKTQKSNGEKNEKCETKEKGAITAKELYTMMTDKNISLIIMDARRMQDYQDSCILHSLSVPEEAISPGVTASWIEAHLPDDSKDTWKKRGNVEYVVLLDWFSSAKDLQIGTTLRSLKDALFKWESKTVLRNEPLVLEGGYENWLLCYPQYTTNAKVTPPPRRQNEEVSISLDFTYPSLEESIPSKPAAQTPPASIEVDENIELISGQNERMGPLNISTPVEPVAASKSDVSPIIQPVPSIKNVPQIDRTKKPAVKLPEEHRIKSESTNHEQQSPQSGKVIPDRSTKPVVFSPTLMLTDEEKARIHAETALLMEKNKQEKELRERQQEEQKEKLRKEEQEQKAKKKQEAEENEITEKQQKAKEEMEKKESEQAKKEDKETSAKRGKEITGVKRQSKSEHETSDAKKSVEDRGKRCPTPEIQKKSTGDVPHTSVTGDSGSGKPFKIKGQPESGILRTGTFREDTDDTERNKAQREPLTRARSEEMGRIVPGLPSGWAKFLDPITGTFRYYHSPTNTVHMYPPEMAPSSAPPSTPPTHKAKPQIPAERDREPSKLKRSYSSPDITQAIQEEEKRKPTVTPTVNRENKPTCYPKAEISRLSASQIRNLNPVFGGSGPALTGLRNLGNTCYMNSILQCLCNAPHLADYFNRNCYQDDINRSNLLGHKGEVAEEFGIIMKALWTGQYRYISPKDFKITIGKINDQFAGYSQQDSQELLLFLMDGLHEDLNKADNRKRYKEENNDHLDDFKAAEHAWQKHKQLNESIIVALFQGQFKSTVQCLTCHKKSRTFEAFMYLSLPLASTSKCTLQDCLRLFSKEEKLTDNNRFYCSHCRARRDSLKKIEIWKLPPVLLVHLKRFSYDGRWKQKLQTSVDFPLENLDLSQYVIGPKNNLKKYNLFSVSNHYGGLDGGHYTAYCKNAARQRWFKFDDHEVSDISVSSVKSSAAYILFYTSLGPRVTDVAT
How it was run: as §1

USP9X = USP9X (UniProt Q93008)
How it was run: as §1

UniProt O00487 = target: UniProt O00487
How it was run: as §1

Measured: log2 ratio of Biotin-Ahx-Ub-VS probe labelling

USP7, sequence (Q93009 whole entry, looked up): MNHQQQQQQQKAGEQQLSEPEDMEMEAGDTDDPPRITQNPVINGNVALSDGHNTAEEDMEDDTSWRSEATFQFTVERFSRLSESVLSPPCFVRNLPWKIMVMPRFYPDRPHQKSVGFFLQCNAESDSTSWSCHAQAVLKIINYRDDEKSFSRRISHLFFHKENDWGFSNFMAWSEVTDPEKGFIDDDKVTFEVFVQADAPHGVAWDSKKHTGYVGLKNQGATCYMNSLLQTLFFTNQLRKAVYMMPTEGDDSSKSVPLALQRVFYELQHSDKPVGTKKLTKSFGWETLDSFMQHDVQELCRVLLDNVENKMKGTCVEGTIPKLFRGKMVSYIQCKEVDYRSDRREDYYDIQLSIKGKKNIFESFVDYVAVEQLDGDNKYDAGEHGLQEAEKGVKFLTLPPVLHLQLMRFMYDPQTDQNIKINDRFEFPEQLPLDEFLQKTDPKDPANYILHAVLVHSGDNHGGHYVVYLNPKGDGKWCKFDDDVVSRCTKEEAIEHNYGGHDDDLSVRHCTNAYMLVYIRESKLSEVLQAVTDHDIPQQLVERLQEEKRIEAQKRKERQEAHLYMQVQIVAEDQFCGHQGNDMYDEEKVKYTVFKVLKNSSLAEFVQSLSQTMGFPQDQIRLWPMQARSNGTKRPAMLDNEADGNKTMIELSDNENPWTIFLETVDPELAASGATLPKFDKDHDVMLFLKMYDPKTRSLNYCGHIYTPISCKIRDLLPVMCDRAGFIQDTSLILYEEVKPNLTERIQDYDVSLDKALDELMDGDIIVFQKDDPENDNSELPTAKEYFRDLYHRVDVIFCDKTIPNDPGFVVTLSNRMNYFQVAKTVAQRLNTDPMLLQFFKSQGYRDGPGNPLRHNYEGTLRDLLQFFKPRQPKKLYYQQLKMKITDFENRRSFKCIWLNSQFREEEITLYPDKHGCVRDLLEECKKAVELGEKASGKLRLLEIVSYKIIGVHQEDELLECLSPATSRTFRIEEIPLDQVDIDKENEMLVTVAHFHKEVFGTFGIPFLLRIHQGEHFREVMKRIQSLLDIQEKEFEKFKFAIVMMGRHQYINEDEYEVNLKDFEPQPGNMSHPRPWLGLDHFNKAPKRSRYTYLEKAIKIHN
USP9X, sequence (Q93008 whole entry): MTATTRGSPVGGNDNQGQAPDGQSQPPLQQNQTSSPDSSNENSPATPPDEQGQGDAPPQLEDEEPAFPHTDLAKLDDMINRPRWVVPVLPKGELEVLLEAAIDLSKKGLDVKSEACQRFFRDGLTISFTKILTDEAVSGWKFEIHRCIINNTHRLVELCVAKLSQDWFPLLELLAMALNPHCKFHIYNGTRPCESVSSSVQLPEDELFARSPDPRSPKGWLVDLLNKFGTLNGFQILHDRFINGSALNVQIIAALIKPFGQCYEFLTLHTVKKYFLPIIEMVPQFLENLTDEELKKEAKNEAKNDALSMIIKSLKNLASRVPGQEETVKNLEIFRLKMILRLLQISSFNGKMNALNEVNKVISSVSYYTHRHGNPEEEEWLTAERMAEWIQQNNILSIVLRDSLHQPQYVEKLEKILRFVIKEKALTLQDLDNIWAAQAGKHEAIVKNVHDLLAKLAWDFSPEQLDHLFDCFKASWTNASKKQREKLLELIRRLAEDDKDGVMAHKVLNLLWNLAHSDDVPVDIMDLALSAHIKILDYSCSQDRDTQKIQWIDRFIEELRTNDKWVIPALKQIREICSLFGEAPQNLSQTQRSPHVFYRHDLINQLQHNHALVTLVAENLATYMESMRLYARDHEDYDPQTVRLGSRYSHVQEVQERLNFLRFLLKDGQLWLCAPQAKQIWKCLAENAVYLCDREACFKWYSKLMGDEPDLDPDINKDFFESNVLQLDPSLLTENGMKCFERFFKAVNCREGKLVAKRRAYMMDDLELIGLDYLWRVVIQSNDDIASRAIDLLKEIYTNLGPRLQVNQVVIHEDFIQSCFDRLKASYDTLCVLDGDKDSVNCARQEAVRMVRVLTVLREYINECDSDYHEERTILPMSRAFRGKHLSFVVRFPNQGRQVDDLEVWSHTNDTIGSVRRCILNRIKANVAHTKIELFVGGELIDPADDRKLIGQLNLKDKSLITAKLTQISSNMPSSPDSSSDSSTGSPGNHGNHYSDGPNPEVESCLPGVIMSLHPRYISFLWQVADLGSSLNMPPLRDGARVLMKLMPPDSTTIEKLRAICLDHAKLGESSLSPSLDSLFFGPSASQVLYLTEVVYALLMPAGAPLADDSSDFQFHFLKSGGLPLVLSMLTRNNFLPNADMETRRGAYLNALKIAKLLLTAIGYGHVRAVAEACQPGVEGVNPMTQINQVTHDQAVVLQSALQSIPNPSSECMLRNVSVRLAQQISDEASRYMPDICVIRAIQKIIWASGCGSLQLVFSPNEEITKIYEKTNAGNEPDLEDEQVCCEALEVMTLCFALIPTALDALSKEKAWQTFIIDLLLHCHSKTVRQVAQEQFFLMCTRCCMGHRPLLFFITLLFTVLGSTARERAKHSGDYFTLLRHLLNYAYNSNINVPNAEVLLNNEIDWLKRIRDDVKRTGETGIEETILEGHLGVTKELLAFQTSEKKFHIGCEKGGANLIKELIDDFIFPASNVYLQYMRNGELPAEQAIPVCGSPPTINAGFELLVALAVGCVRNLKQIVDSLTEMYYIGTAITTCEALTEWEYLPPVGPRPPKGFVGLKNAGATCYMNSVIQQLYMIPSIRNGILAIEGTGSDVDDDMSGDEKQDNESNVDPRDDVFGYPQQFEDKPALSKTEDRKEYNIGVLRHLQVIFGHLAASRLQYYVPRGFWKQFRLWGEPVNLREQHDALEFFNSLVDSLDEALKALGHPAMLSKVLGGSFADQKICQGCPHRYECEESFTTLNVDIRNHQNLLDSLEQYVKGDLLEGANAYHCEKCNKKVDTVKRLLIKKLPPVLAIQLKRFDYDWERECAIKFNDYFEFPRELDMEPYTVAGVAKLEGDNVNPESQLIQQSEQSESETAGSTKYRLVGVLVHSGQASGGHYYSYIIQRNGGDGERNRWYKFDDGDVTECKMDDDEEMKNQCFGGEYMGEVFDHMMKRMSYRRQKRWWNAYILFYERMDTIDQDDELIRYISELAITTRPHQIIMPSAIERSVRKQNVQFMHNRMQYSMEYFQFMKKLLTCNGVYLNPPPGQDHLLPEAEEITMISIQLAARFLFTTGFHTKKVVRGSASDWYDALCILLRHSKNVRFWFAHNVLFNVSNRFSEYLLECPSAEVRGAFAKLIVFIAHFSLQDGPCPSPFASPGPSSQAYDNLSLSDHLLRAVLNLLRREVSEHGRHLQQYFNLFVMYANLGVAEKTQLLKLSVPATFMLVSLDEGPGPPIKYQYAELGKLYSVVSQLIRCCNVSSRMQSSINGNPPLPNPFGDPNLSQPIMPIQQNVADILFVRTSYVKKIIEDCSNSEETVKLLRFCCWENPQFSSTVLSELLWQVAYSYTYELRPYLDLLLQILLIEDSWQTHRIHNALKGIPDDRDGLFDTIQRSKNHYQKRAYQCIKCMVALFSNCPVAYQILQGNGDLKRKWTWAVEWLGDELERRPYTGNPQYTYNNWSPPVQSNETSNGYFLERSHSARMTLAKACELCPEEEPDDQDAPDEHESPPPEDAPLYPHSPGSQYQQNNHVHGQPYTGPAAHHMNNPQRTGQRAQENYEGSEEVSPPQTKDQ
USP46, sequence (P62068 whole entry): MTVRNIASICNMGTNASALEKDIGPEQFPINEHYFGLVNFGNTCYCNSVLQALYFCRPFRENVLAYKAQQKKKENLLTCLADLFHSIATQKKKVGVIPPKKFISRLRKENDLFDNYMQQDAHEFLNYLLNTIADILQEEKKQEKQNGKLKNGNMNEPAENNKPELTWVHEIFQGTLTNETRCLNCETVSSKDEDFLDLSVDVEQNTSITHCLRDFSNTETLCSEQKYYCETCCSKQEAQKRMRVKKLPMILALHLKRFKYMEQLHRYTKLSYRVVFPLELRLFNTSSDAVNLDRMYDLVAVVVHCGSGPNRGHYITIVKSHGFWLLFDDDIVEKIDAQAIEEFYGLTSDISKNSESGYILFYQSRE
UniProt O00487, sequence (O00487 whole entry): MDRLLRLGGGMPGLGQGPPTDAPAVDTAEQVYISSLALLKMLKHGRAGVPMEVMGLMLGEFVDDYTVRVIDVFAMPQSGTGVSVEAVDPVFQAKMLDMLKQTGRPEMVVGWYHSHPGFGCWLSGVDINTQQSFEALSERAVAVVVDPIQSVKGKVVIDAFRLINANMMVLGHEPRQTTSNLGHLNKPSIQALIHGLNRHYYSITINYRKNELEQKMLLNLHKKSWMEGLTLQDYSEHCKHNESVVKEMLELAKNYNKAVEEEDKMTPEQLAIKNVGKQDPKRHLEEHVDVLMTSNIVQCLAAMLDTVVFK

O=C(CCl)N1CCc2sccc2C1
inactive: USP42 0.32 | USP46 -0.578 | USP47 -0.774 | USP48 -0.677 | USP5 -0.108 | USP54 -0.356 | USP8 0.015 | USP9X -0.286 | UniProt O00487 0.0182
active: USP7 -1.34
